# Screening data from PubChem.
# In the library only some 0.85% were active in any assay of this set; here they are far more common.
# APEX1 inh = inhibitors of human APE1 endonuclease; AID 2517; P27695; recombinant APE1, TAMRA/BHQ-2 abasic DNA cleavage fluorescence; Potency, µM (doses to about 65.8 µM), without a hit: top-dose activity change, negative = inhibition, hits mostly inhibitors; 0.35% of 350,000 active;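 note: plate controls were vehicle for no effect and reference inhibitor for full effect; nearly all actives have a fitted effect of over 55% in size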
#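 Quantitative HTS: incision of a TAMRA/BHQ-2 double-stranded substrate bearing a tetrahydrofuran abasic site by 0.75 nM APE1 raises fluorescence. Substrate 50 nM final, added after 15 min compound preincubation at room temperature; progress as third-minus-first kinetic read difference.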
# RECQ1 helicase = blocks DNA unwinding by human RECQ1 | P46063 | RECQ1 DNA unwinding, red fluorescence kinetic read | Potency, µM (top dose mostly 57.3 µM), without a hit: at the highest dose activity, negative = inhibition, usual class: inhibitors | 0.54% of 240,000 active | AID 2549;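 note: plate controls were vehicle for no effect and no enzyme for full effect; nearly all actives have a fitted effect of over 30% in size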
#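 50 nM RECQ1T1 preincubated 15 min with compound in Tris pH 8.0 buffer with MgCl2, DTT, Tween-20 and 2.5 ug/ml poly(dI-dC); started with 200 nM TAMRA/BHQ-2 forked duplex and 2 mM ATP. Unwinding read as fluorescence (525/598 nm), two reads 2 h apart.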
# BLM helicase inh = inhibitors of human Bloom syndrome helicase BLM. recombinant BLM DNA unwinding, fluorescence dequenching. Potency, µM (highest dose often 56.1 µM), inactives show at the highest dose activity change, negative = inhibition, actives largely listed as inhibitors. P54132. 0.2% of 350,000 active;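 note: plate controls were vehicle for no effect and no enzyme for full effect; nearly all actives have a fitted effect of over 35% in size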
# Target sequence (P54132 whole entry, looked up): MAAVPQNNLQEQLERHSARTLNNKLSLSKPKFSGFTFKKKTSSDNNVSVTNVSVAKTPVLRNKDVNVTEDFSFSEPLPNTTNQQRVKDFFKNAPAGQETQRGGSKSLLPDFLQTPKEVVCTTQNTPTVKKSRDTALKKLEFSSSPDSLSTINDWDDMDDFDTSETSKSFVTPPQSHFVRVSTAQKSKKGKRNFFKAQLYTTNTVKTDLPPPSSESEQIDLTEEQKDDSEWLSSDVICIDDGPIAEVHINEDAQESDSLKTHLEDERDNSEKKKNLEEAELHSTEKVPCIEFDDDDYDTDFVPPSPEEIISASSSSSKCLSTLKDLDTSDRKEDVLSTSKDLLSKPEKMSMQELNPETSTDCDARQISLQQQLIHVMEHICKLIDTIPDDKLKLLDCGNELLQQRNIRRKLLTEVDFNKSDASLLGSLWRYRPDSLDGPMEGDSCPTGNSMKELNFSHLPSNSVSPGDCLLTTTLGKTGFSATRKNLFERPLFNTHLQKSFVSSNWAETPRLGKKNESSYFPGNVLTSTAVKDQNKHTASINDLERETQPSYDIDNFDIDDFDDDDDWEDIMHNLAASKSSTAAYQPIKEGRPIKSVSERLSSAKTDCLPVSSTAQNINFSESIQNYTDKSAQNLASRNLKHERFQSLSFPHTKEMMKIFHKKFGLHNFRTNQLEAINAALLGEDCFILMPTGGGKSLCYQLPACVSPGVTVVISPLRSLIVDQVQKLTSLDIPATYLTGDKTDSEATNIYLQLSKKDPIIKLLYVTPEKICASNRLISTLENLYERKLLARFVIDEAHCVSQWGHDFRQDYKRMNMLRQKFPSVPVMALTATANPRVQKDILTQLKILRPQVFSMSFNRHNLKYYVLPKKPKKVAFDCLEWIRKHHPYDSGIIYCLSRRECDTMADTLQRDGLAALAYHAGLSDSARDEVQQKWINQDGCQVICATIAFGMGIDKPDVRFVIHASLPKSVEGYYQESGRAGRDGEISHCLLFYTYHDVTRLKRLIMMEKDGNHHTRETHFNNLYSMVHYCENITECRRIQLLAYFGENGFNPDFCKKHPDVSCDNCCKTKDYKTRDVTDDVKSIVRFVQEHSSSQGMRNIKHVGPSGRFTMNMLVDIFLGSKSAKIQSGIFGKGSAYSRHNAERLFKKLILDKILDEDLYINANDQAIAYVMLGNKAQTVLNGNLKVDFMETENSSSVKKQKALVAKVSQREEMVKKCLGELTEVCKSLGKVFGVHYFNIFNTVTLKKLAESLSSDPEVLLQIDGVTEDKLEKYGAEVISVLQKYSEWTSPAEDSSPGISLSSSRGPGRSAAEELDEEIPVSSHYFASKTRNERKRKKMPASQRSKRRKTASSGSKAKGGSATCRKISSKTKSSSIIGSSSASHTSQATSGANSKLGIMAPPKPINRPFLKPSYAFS
# Tb PGK inh = blocks T. brucei phosphoglycerate kinase | P07378 | PGK/GAPDH coupled, Kinase-Glo luminescence, 60 min | Potency, µM (series often up to 57.5 µM), inactives show at the top dose activity change, negative = inhibition, most hits filed as inhibitors | 0.043% of 380,000 active; note: nearly all actives have a fitted effect of over 60% in size
#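 Luminescent ATP detection (Kinase-Glo Plus) follows a 60-minute room-temperature incubation, with wells lacking PGK as controls. Buffer: 100 mM TEA (pH 7.6), 5 mM MgCl2, 0.01% Tween-20. Coupling enzyme GAPDH (100 nM final) supplies unstable 1,3-BPG in-well.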
# GLS inhibitor = glutaminase GLS (human) inhibition. 0.21% of 410,000 active. AID 624170. Potency, µM (top dose mostly 45.5 µM), without a hit: top-dose activity change, negative = inhibition, hits mostly inhibitors. O94925. GLS enzymatic activity, qHTS titration
#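 Coupled fluorescence readout: glutamate oxidase/HRP/Amplex Red detect glutamate formed by hKGA from L-glutamine (1 mM solution added). Buffer 45 mM KH2PO4 pH 8.2, 0.02% Tween-20; reads at t0 and 30 min RT.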
# TDP1 block = blocks human tyrosyl-DNA phosphodiesterase 1; Q9NUW8; recombinant TDP1, AlphaScreen DNA substrate cleavage; AID 485290; Potency, µM (highest dose often 130 µM), without a hit: at the highest dose activity change, negative = inhibition, actives largely listed as inhibitors; 0.28% of 350,000 active; note: nearly all actives have a fitted effect of over 40% in size
#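 Compounds were preincubated with Tdp1 (1 nM final) for 15 min at room temperature before substrate (15 nM final) started a 5 min reaction; beads (10 ug/ml final) were then added for 10 min before AlphaScreen detection.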
# An asterisk follows results filed as active; i = inactive; ? = inconclusive; . = no result shown; ! = not active in a repeat; [ ] = dose if it differs, or a comment. Calls come from the whole dose curve; as a rule, active = well fitted curve in the direction sought with a large enough effect; inconclusive = small, poorly fitted or top-dose-only effect, or another doubt; inactive = no such curve, though single readings can be large; an effect the other way counts as inactive or inconclusive. Unless noted, % is set by controls: 0 for no effect and ±100 for the full control effect; potency is the fitted concentration of half-maximal effect.
SMILES,APEX1 inh,RECQ1 helicase,BLM helicase inh,Tb PGK inh,GLS inhibitor,TDP1 block
CCCCC(=O)N/N=C/c1ccc(-c2ccc([N+](=O)[O-])cc2)o1,1%,-6%,-3%,-4%,-16%,0%
COc1ccc(CN(Cc2ccccc2)S(=O)(=O)c2ccccc2)cc1COc1ccc(NC(C)=O)cc1,.,.,.,.,.,1%
CC(=O)[C@@H]1[C@@H]2C(=O)N(C3CCCCC3)C(=O)[C@@H]2C2c3ccccc3C=CN21 (some centres not stated),?,i,-22%,.,.,4%
COc1cccc(NC(=O)CN(C)C(=O)c2cc(-c3ccco3)nc3ccccc23)c1,11µM*,.,.,-17%,-11%,-13%[0.505 µM]
O=[N+]([O-])c1cccc(S(=O)(=O)N2CCN(c3nc(-c4cccs4)nc4ccccc34)CC2)c1,.,.,.,.,.,2%
CCOc1cc2c(C#N)c(N3CCCCC3)nc(N)c2c(N)n1,-6%,-1%,28µM*,-1%,22%,4%
COc1ccc(S(=O)(=O)N2CCN(C(=O)c3cc4c(s3)CCC4)CC2)cc1,2.7µM*,.,.,?,?,.
O=C1c2ccccc2C(=O)N1c1noc2ccccc12,.,.,.,.,.,1%
CCCC1Nc2ccc(C(=O)O)cc2C2C=CCC12 (configuration not stated),7%,i,0%,?,10µM*,3%
NC(=O)c1ccc(Nc2nnc(-c3ccc(O)cc3)c3ccccc23)cc1,-5%,-11%,-8%,-7%,171%,0%
O=C(CSc1nc(-c2ccco2)nc2cc(=O)[nH]n12)Nc1ccccc1Cl,.,.,1%,-2%,2%,.
COc1ccc(/C=C2\CCn3c2nc2cc(C(=O)O)ccc2c3=O)cc1O,6%,-9%,-3%,-5%,6.3µM*,.
CC(C)(C)OC(=O)Cc1nnc(C(C(=O)OCc2ccccc2)c2ccccc2)o1 (configuration not stated),.,.,.,.,.,-8%
Cc1cc(C)c(NC(=O)CN)c(C)c1,1%,i,-3%,-4%,0.89µM*,5%
C#C[C@]1(OC(C)=O)CC[C@H]2[C@@H]3CCC4=C/C(=N/O)CC[C@@H]4[C@H]3CC[C@@]21CC,.,.,-13%,.,22%,.
COc1ccc(-c2ccc3c(c2)C2CC3CCN2C(=O)C2CCCCC2)cc1 (configuration not stated),.,.,.,5%,2%,.
CCCCCCCCCCCCCCCC[N+](C)(C)Cc1ccccc1,.,.,88%,.,32µM*,.
Cc1ccc(CN2C(=O)N/C(=C\c3cccn3-c3cccc(C(=O)O)c3)C2=O)cc1,16%,-3%,-6%,?,2%,0%
O=C(O)c1ccc(/C=N/NC(=O)c2cc3c(ccc4ccccc43)o2)cc1,?,.,-25%,-28%,-10%,40µM*
O=C(Nc1cccc(Cl)c1)c1cccc(N2C(=O)C3CC=CCC3C2=O)c1 (configuration not stated),?,.,-9%,-18%,?,25µM*
O=[N+]([O-])c1ccc(C(=S)N2CCN(c3ccc(F)cc3)CC2)cc1,11%,i,-5%,7%,16µM*,4%
O=C(CN1CCN(C(=O)c2ccc(OCc3cn4ccccc4n3)cc2)CC1)Nc1cccc(F)c1,49%,.,.,-8%,-5%,0%
CC1(C)S[C@@H]2[C@H](NC(=O)C(N)c3ccccc3)C(=O)N2[C@H]1C(=O)O (some centres not stated),13µM*,-24%[25.9 µM],-1%[21.4 µM],.,.,?
COc1c(O)c(O)cc2c1oc1c3ccccc3oc(=O)c21,28µM*,11µM*,14µM*,.,.,4%
CCN(CCO)c1ccc(NC(=S)Nc2cccc(S(=O)(=O)N(C)C)c2)cc1,?,40µM*,-20%,11%,?,0%
SMILES,APEX1 inh,RECQ1 helicase,BLM helicase inh,Tb PGK inh,GLS inhibitor,TDP1 block
CS(=O)(=O)c1ccc2nc(NC(=O)c3cccc(NS(=O)(=O)c4ccc(F)c(F)c4)c3)sc2c1,8%,-5%,-2%,-3%,10%,5%
Cn1c(SCC(=O)N/N=C/C=C/c2ccccc2[N+](=O)[O-])nc2ccccc21,-2%,12%,0%,i,-7%,3%
N/C(=N\OC(=O)CCCc1ccccc1)c1ccccc1,36%,.,-3%,-3%,-1%,56µM*
CC(C)COC(=O)COc1cc(Cl)c(Cl)cc1Cl,15%,1%,.,.,.,50µM*
C/C=C1\NC(=O)[C@H]2CSSCC/C=C\[C@H](CC(=O)N[C@H](C(C)C)C(=O)N2)OC(=O)C(C(C)C)NC1=O (some centres not stated),.,.,.,.,0%,.
CC(C)(C)n1ncc2c(=O)n(Cc3c(F)ccc(F)c3Cl)cnc21,-3%,.,.,.,.,.
N#Cc1cccc(OC2=NS(=O)(=O)c3ccccc32)c1,.,.,.,.,.,2%
COc1ccc(C2Nc3ccccc3C(=O)N2Cc2ccco2)cc1COc1c(C)cccc1C (configuration not stated),.,.,.,.,.,0%
CNc1ncncc1-c1ccccc1OC,4%,-3%,1%,.,.,28µM*
O=C(O)C(S)C(S)C(=O)O (configuration not stated),.,.,.,?,-12%,.
O=C(O)c1ccccc1C(=O)Nc1cccc([N+](=O)[O-])c1,0%,-7%,-3%,3%,6%,4%
C=CCn1c(N)c(C(=O)NCC2CCCO2)c2nc3ccccc3nc21 (configuration not stated),-2%,-8%,5.6µM*,-12%,-9%,1%
COc1ccc(/C=C/C(=O)NCC(=O)N=Nc2c(O)[nH]c3ccc([N+](=O)[O-])cc23)cc1,?,.,?,-2%,2%,50µM*
O=C(O)c1ccc(/C=C/c2nc3sc4c(c3c(=O)[nH]2)CCC4)cc1,?,-12%,-2%,-2%,10%,50µM*
Cc1ccc[n+](-c2[nH]c(=O)sc2/C=N/N=C(\[O-])c2cccnc2)c1,-3%,.,-5%,7%,6%,50µM*
Cn1nnnc1Sc1ncnc2scc(-c3ccccc3C(F)(F)F)c12,28%,.,.,-2%,?,8.9µM*
O=C(O)c1ccc(-n2cccc2/C=C2/SC(=O)N(CC(=O)N3CCCC3)C2=O)cc1,3.4µM*,.,-6%,?,16µM*,50µM*
